PREPL inh: inhibitors of human prolyl oligopeptidase-like enzyme PREPL; recombinant PREPL, fluorescence polarization activity-based probe; inhibition, % at 5.96 µM; 320,000 compounds, 0.68% hits; AID 2751; in the data active = inhibition above about 43%
PP5 primary: inhibitors of human protein phosphatase 5 (PP5); P53041; purified PP5c, OMFP substrate fluorescence; inhibition, % at 6.7 µM; 320,000 compounds, 0.18% hits;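 active = inhibition above the campaign's mean inhibition across all tested compounds plus 3 SD, cut at about 9.5% in these data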
TMEM16A inh: inhibitors of mouse TMEM16A calcium-activated chloride channel | Q8BHY3 | HEK293 TMEM16A/YFP iodide influx fluorescence, ionomycin | normalized B-score (activity score, 25-100; higher = stronger inhibition) at 10 µM | 310,000 compounds, 1.2% hits | AID 588511;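 active = ratio plate-corrected score three or more library SD toward inhibition, starting fluorescence score within five deviations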;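 also: score derived from kinetic fluorescence span divided by baseline fluorescence per well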
ANO1 activ: activates or potentiates the mouse TMEM16A chloride channel | HEK293 TMEM16A/YFP-H148Q/I152L, iodide quench fluorescence; hits give low values | B-score at 10 µM | 340,000 compounds, 0.3% hits | AID 623877;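 active = fluorescence-ratio B-score plate-corrected deviation score at least 3 library SD below zero, with starting fluorescence score within 5 deviations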;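 also: channel opened by trigger with iodide after compound preincubation; score built on the fluorescence ratio of max minus min over baseline; more negative score means more quench and so TMEM16A activation or potentiation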
PP1 inh: blocks human PP1-alpha phosphatase, a PP5 counter-screen. AID 2235. P62136. 320,000 compounds, 0.9% hits. purified PP1alpha, OMFP fluorescence. inhibition, % at 6.7 µM;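 active = inhibition above the mean inhibition of all tested compounds plus 3 SD, computed separately for each screening campaign, cut at about 15% in these data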
FID counter: fluorescent intercalator displacement, NS3 helicase counter-screen; inhibition, % at 7.9 µM; 290,000 compounds, 0.17% hits; DNA fluorescent intercalator displacement, fluorescence; in the data active = inhibition above about 37%;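 also: higher means more ethidium bromide displaced from hairpin DNA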
TMEM16A reconf: reconfirmed blocker of mouse TMEM16A calcium-activated chloride channel. HEK293 TMEM16A/YFP-H148Q, iodide quench fluorescence; ionomycin added to raise cell calcium. AID 652189. 2,300 compounds, 39% hits. shares compounds with TMEM16A inh. inhibition, % at 10 µM;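 active = mean duplicate percent inhibition, scaled so buffer wells are 0 and the reference blocker 100, over three buffer SD above buffer mean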
HEK293 Ca mobil: alters calcium mobilization in TMEM16A HEK293 cells, counter-screen. calcium response (% of ionomycin), % at 10 µM. 2,300 compounds, 2% hits. TMEM16A/YFP HEK293, Fluo4 calcium mobilization. shares compounds with TMEM16A inh;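 active = duplicate-averaged calcium signal over 20% of the ionomycin maximum, relative to buffer baseline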;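 also: each well's signal is peak minus trough fluorescence divided by its pre-addition baseline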
YFP-HEK293 quench: acts in parental YFP-HEK293 cells lacking TMEM16A, counter-screen. shares compounds with TMEM16A inh. iodide YFP quench, ionomycin. YFP ratio F(max-min)/F0 at 10 µM. 2,300 tested, under 10 active;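 active = yellow fluorescent protein signal ratio exceeding the buffer control mean by over 5 SD of those controls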;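 also: ratio is mean of duplicate wells from kinetic YFP trace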
ClC-1 inh: selectivity of TMEM16A inhibitors: inhibition of rat ClC-1 chloride channel; 2,300 tested, under 10 active; ratio percent, % at 10 µM; shares compounds with TMEM16A inh; AID 652236; CHO ClC-1-YFP, iodide influx fluorescence quench; iodide control reads 0, buffer control 100;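 active = duplicate-mean ratio percent above the mean of iodide-only control wells, which defines zero, plus 5 of their SD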;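 also: higher percent means stronger block of ClC-1 iodide influx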
Of the large screens only hits and unclear results are named; the others gave an inactive call (follow-up assays come after a bar, where shown). Only some compounds are listed: those with a hit (about 2.7% of all), similar ones and a draw of the others.

COc1cccc(CN2C(=O)[C@@H]3Cc4c([nH]c5ccccc45)C(C)(C)N3C2=O)c1	TMEM16A inh 25 (no result: FID counter) | TMEM16A reconf 18% | HEK293 Ca mobil inactive | YFP-HEK293 quench inactive | ClC-1 inh inactive
Cc1ccc(NC(=O)CSc2nc3ccccc3c3nc(CCc4c(C)n[nH]c4C)nn23)cc1F	TMEM16A inh 25 | TMEM16A reconf 29% | HEK293 Ca mobil inactive | YFP-HEK293 quench inactive | ClC-1 inh inactive
Cc1nc(NCC2CCCO2)c2nnn(Cc3ccccc3)c2n1 (stereo not drawn)	none
CN(C)N1C(N)=C(C#N)C(c2cccs2)C2=C1CC(C)(C)CC2=O (stereo not drawn)	none
CC1C/C(=N/N=C2/NC(=O)CS2)CC(C)(C)C1 (stereo not drawn)	TMEM16A inh 100 | TMEM16A reconf inactive | HEK293 Ca mobil inactive | YFP-HEK293 quench inactive | ClC-1 inh inactive
CCC(C(=O)N1CCN(C(=O)c2ccco2)CC1)c1ccccc1 (stereo not drawn)	TMEM16A inh 100 | TMEM16A reconf inactive | HEK293 Ca mobil inactive | YFP-HEK293 quench inactive | ClC-1 inh inactive
CC[C@@]1(C(=O)OC)N[C@H](CN(C)C(=O)Nc2ccccc2)[C@@H]2C(=O)N(Cc3ccccc3)C(=O)[C@@H]21	none (no result: PP5 primary, TMEM16A inh, ANO1 activ, PP1 inh, FID counter)
COc1ccc(Nc2nc(-c3cccs3)nc3ccccc23)c(OC)c1	none
CCN(CC)S(=O)(=O)c1cccc(-c2nnc(SCc3nc4ccccc4s3)o2)c1	TMEM16A inh 100 | TMEM16A reconf 18.0% | HEK293 Ca mobil inactive | YFP-HEK293 quench inactive | ClC-1 inh inactive
Cc1ccc(C(C(=O)NC2CCCCC2)N(Cc2cccnc2)C(=O)c2csnn2)cc1 (stereo not drawn)	none
CCCCN(C(=O)c1cccc(S(=O)(=O)N(CC)c2ccccc2)c1)c1c(N)n(CC(C)C)c(=O)[nH]c1=O	none (no result: PREPL inh, PP5 primary, TMEM16A inh, PP1 inh, FID counter)
CCCc1[nH]nc2c1C1(CCOC1C)C(C#N)=C(N)O2 (stereo not drawn)	TMEM16A inh 25 | TMEM16A reconf inactive | HEK293 Ca mobil inactive | YFP-HEK293 quench inactive | ClC-1 inh inactive
CCOCCCNC(=S)N1CCN(c2nc(-c3ccc(F)cc3)cs2)CC1	TMEM16A inh 100 | TMEM16A reconf 31% | HEK293 Ca mobil inactive | YFP-HEK293 quench inactive | ClC-1 inh inactive
CN(C)c1ccc(/C=C/c2nc3ccccc3s2)cc1	none
Cc1ccc(C)c(OCCC(=O)OCC(=O)Nc2ccc(C)c(S(=O)(=O)N3CCCCC3)c2)c1	TMEM16A inh 25 (no result: FID counter) | TMEM16A reconf inactive | HEK293 Ca mobil inactive | YFP-HEK293 quench inactive | ClC-1 inh inactive
O=C(NC1CCCCCC1)C1c2ccccc2C(=O)N1Cc1cccs1 (stereo not drawn)	none
O=C(NC1CC1)c1cccc(NC(=O)C2CCN(S(=O)(=O)c3cccc(C(F)(F)F)c3)CC2)c1	none (no result: PREPL inh, PP5 primary, TMEM16A inh, PP1 inh, FID counter)
COc1ccc(CNC(=O)CNC(=O)c2cccs2)c(OC)c1	none
Cc1ccc(-c2csc(NC(=O)CSc3nc(C)cs3)n2)cc1	TMEM16A inh 25 | TMEM16A reconf inactive | HEK293 Ca mobil inactive | YFP-HEK293 quench inactive | ClC-1 inh inactive
COc1ccc(OC)c(/C=C/c2nc3ccccc3[nH]c2=O)c1	none | TMEM16A reconf inactive | HEK293 Ca mobil inactive | YFP-HEK293 quench inactive | ClC-1 inh inactive
COc1ccc(-c2csc3nc(-c4cccnc4)nc(Cl)c23)cc1OC	TMEM16A inh 25 | TMEM16A reconf inactive | HEK293 Ca mobil inactive | YFP-HEK293 quench inactive | ClC-1 inh inactive
COc1cccc(CNc2nc3ccccc3n2CCN2CCCCC2)c1OC	TMEM16A inh 25 | TMEM16A reconf inactive | HEK293 Ca mobil inactive | YFP-HEK293 quench inactive | ClC-1 inh inactive
CCN(CC)S(=O)(=O)c1cc(C(=O)Nc2cccnc2)ccc1Cl	none
Cc1nn(-c2cc(C(F)(F)F)ccc2Cl)c2nc(C(F)(F)F)[nH]c(=O)c12	none
Clc1ccc(-c2ccnc(Oc3ccc4ccccc4c3)n2)cc1	none
CCn1c(CC(=O)Nc2ccccc2F)nnc1SCC(=O)Nc1nncs1	none
O=C(CN1C(=O)COc2ccccc21)c1ccc(Cl)cc1	none | TMEM16A reconf inactive | HEK293 Ca mobil inactive | YFP-HEK293 quench inactive | ClC-1 inh inactive
COc1ccc(N2CCN(C(=O)c3ccc(NC(=O)C4=CSCCO4)cc3)CC2)cc1	none
COC(=O)c1cccc(Nc2ncnc3sccc23)c1	TMEM16A inh 100 | TMEM16A reconf 26% | HEK293 Ca mobil inactive | YFP-HEK293 quench inactive | ClC-1 inh inactive
COc1cccc(N2CCN(CC(=O)NC3=Nc4ccccc4N=C(C)C3c3ccccc3)CC2)c1 (stereo not drawn)	none
CCc1cc(=O)oc2c3c(cc(OCC(=O)N[C@H](C(=O)O)[C@H](C)CC)c12)OC(C)(C)CC3	none
Cc1nc(C(F)(F)F)c(C(=O)NC(=O)Nc2ccc(OC(F)(F)F)cc2)s1	TMEM16A inh 100 | TMEM16A reconf inactive | HEK293 Ca mobil inactive | YFP-HEK293 quench inactive | ClC-1 inh inactive
O=C(CNS(=O)(=O)c1ccccc1)N/N=C/c1ccccc1[N+](=O)[O-]	none
COc1ccc(Cc2nc(C(=O)Nc3ccc(OC)cc3)cs2)cc1	TMEM16A inh 25 | TMEM16A reconf inactive | HEK293 Ca mobil inactive | YFP-HEK293 quench inactive | ClC-1 inh inactive
Cc1ccc(S(=O)(=O)Cn2nnnc2C(c2ccccc2)N2CCN(c3ncccn3)CC2)cc1 (stereo not drawn)	TMEM16A inh 25 | TMEM16A reconf inactive | HEK293 Ca mobil inactive | YFP-HEK293 quench inactive | ClC-1 inh inactive
Cc1c2c(nc3ccccc13)CCC(C)C2 (stereo not drawn)	none
Cc1sc2ncnc(NCC(O)c3ccc([N+](=O)[O-])cc3)c2c1C (stereo not drawn)	TMEM16A inh 100 | TMEM16A reconf 28.0% | HEK293 Ca mobil inactive | YFP-HEK293 quench inactive | ClC-1 inh inactive
Cc1ccc(C(=O)CCC(=O)OC(C)C(=O)NC2CCCCC2C)cc1 (stereo not drawn)	none (no result: TMEM16A inh, FID counter)
CC(C)(C)NC(=O)Cn1c(SCC(N)=O)nc2ccccc21	TMEM16A inh 100 | TMEM16A reconf inactive | HEK293 Ca mobil inactive | YFP-HEK293 quench inactive | ClC-1 inh inactive
Cc1ccc2sc(N3CCN(C(=O)c4ccc([N+](=O)[O-])o4)CC3)nc2c1C	none (no result: FID counter)
CC1CCCN(S(=O)(=O)c2ccc(C(=O)Nc3sc4c(c3C(N)=O)CCN(C)C4)cc2)C1 (stereo not drawn)	none
CN(CC(=O)Nc1cc(S(=O)(=O)N2CCCC2)ccc1Cl)Cc1nc2ccccc2c(=O)[nH]1	none (no result: PREPL inh, PP5 primary, TMEM16A inh, PP1 inh, FID counter)
